# This is one part of a sample in which hits are shown more often than they occur.
# Sm TGR inh: S. mansoni TGR enzyme inhibition | purified TGR, DTNB reduction, TNB absorbance 405 nm | Potency, µM (top dose mostly 114 µM), hits mostly inhibitors | hit rate 3% among 360,000; further: nearly all actives have a fitted effect of over 60% in size
#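 Kinetic colorimetric format: TGR-catalysed, NADPH-driven DTNB reduction monitored via TNB absorbance. Enzyme dispensed at 20 nM; compound exposure 15 min at room temperature before reaction start.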
# FBPA Giardia inh: inhibitors of Giardia lamblia fructose-1,6-bisphosphate aldolase; AID 2451; purified Giardia FBPA; Potency, µM (top dose mostly 59.6 µM), actives largely listed as inhibitors; hit rate 0.71% among 290,000; further: nearly all actives have a fitted effect of over 55% in size
#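 Giardia FBPA (40 nM reagent) was preincubated 10 min at RT with compound (up to 57.5 uM final), then substrate plus GAPDH/TPI/NAD/arsenate coupling system with diaphorase/resazurin was added; resorufin fluorescence (525/598 nm) was read after 20 min.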
# Tb PYK inh: T. brucei pyruvate kinase inhibition; TbPYK enzyme, Kinase-Glo Plus ATP luminescence, 45 min; AID 624173; Potency, µM (series often up to 76.8 µM), hits mostly inhibitors; hit rate 0.12% among 410,000; further: nearly all actives have a fitted effect of over 50% in size
#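 In this concentration-response screen, enzyme-free wells defined baseline while DMSO plates tracked drift. Each reaction combined TbPYK, substrate, compound and 130 uM ADP for 45 min at room temperature. Kinase-Glo Plus luminescence gave the signal.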
# CHX counter: counter-screen hit for Shiga toxin inhibitors, cycloheximide; cell reporter, cycloheximide protein synthesis inhibition counterscreen; hit rate 12% among 300,000; max response, %; in the data active means max response mostly above about 13%, no sharp cut-off; inactive means mostly below about 14%; further: read at 38.3 µM for the half of the compounds with a filed dose
# LmPK inh: inhibitors of Leishmania mexicana pyruvate kinase. hit rate 0.37% among 290,000. purified LmPK, Kinase-Glo ATP luminescence, 1 h. Q27686. Potency, µM (doses to about 57.5 µM), usual class: inhibitors
# Target sequence (Q27686 whole entry, looked up): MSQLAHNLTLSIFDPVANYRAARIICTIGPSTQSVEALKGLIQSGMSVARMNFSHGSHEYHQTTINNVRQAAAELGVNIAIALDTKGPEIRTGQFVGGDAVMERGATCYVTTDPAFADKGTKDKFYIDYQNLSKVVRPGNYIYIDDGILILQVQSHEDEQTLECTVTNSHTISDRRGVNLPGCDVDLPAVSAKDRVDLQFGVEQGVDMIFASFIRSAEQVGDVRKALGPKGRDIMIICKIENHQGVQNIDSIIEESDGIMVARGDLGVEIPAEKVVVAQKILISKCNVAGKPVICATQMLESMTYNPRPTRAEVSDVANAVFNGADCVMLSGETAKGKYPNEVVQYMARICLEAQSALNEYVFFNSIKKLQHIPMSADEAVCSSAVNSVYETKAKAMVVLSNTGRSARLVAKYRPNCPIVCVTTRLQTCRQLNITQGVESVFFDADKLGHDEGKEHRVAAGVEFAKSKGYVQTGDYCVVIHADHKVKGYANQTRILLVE
#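 qHTS format; LmPK 0.1 nM; substrates PEP 0.5 mM and ADP 0.1 mM. One-hour room-temperature incubation, then coupled luciferase luminescence; 0.5 nM enzyme wells mark activation.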
# Shiga inhibitor: blocks Shiga toxin action in Vero cells. inhibition, % at 38.7 µM. Vero cells, Shiga toxin protein synthesis inhibition reporter. hit rate 9.2% among 290,000; in the data active means inhibition mostly above about 28%, no sharp cut-off; inactive means mostly below about 43%
# Numbers stand for hits; – = inactive; ? = inconclusive; · = not tested or not shown; [ ] = dose if it differs, or a comment. Unless noted, the call rests on the fitted dose curve; in most records, active means well fitted curve in the direction sought with a large enough effect; inconclusive means small, poorly fitted or top-dose-only effect, or another doubt; inactive means no such curve, though single readings can be large; an effect the other way counts as inactive or inconclusive.
SMILES,Sm TGR inh,FBPA Giardia inh,Tb PYK inh,CHX counter,LmPK inh,Shiga inhibitor
COc1ccc2[nH]cc(C(=O)CN3CCN(C4CCCCC4)CC3)c2c1,–,–,–,–,–,–
CCN(CC)c1ccc(CNc2ccc(Br)cn2)cc1,–,–,–,33.1,–,87.9
CC(=O)Nc1ccc2nc(CN3CCC(CO)(CCc4ccccc4)CC3)ccc2c1,?,–,–,–,–,–
CCOC(=O)c1cnc2ccc(Br)cc2c1NCCCN1CCOCC1,44.7µM,–,–,–,–,–
Cc1nnc(NC(=O)CSc2ccccc2N)s1,–,?,–,26,–,–
Cc1cc(Cl)ccc1-n1c(-c2cccnc2)n[nH]c1=S,–,–,14µM,–,8.9µM,–
CCC(/C=C1\Sc2ccc(OC)cc2N1CCO)=C\c1sc2ccc(OC)cc2[n+]1CCO,11.2µM,?,?,–,14.1µM,–
CC1CC[C@]2(CO)CC[C@]3(C)C(=CCC4[C@@]5(C)CCC(O)C(C)(C)C5CC[C@@]43C)C2C1C (stereo partly drawn),·,–,·,·,·,·
Cc1ccc(CNC(=O)CN2N=C(c3ccccc3)CCC2=O)cc1,–,·,–,·,·,·
CCCCCCCCCCC(C)=O,·,–,·,–,·,–
Cc1cc(C)c2[nH]c(=O)c(C(c3nnnn3C(C)(C)C)N3CCN(C(=O)c4ccco4)CC3)cc2c1 (stereo not drawn),79.4µM,–,?,–,–,–
COCCNC(=O)C(c1ccc(C)o1)N(C(=O)Cn1nnc2ccccc21)c1ccccc1 (stereo not drawn),·,–,–,–,–,–
O=c1cc(-c2ccccc2)oc2ccc(Cl)cc12,·,·,–,·,·,·
CCOc1ccccc1N(C)C(=O)Cn1cnc2onc(-c3ccc(F)cc3)c2c1=O,–,·,–,·,·,·
CCCN(CCC)C(=O)c1nn(C)c2c1CSc1ccc(C)cc1-2,–,·,–,·,·,·
CN(C)CCN(C(=O)c1ccc(S(=O)(=O)N(C)c2ccccc2)cc1)c1nc2cc3c(cc2s1)OCO3,–,·,–,18,–,–
COc1ccc(S(=O)(=O)N2CCCCCC2)cc1NC(=O)c1ccccc1,–,·,–,–,–,–
O=C(NCc1ccco1)c1cccc(NC(=O)c2ccccc2)c1,–,–,·,–,–,–
COc1cccc(-c2nnc3n2N=C(c2c(OC)cccc2OC)CS3)c1,·,–,·,–,·,–
CC(=O)c1ccc(N2CCN(C(=O)CCS(=O)(=O)c3ccc4c(c3)NC(=O)CS4)CC2)cc1,–,·,–,44,–,55
O=[N+]([O-])c1ccc(N2CCN(c3ccccc3O)CC2)cc1,–,·,–,–,–,–
COc1cc(O)oc1C=Nc1ccc(C(F)(F)F)cc1,–,–,–,42.0,–,33.9
O=C(N/N=C/c1ccccc1)c1n[nH]c2c1CCCC2,–,–,–,27.1,–,75.7
CCC(=O)NCCc1nc2cc(NC(=O)c3ccc(OC)cc3)ccc2n1C,–,–,–,25,–,–
COC(=O)C1=C(C(=O)OC)[C@@H]2N(C)c3ccc(OC)cc3[C@@]23C[C@@H](C(=O)OC)N(S(=O)(=O)c2c(C)noc2C)C3=N1,·,–[12.9 µM],·,·,–[11.5 µM],·
SMILES,Sm TGR inh,FBPA Giardia inh,Tb PYK inh,CHX counter,LmPK inh,Shiga inhibitor
c1ccc(C(NCc2cccnc2)(c2ccccc2)c2ccccc2)cc1,·,–,·,–,·,–
CCc1ccc(N/C(SCc2ccccc2C)=C(/C#N)C(=O)NCc2ccco2)cc1,–,–,–,15.1,–,–
O=C(CCc1nnc(CCCCc2ccccc2)o1)NCc1cc(F)ccc1F,–,–,–,–,–,–
O=C(CCn1c(=O)sc2ccccc21)NCc1ccc2c(c1)OCO2,–,–,–,12,–,–
CCCCNC(=O)c1nnn(-c2ccccc2)c1N,–,–,–,27,–,49
Cc1c(CCC(=O)NCc2cccc(Cl)c2)c(=O)oc2c(C)c(O)ccc12,–,·,–,·,·,·
Cc1ccc(-c2nnc(SCC(C)C)n2C)cc1,–,·,–,34,–,138
CCOC(=O)N1CCN(C(=O)C2CCN(Cc3ccc(O)c(OCC)c3)CC2)CC1,32µM,?,–,–,–,–
CCc1cccc(NC(=O)CNC(=O)N2CC(=O)Nc3ccccc32)c1,–,–,–,26,–,–
CCc1cccc(NC(=O)CNS(=O)(=O)c2ccc3nc(C)sc3c2)c1,–,·,–,·,·,·
CSc1snnc1-c1ccccc1,–,–,–,–,–,–
C=C[C@]1(C)C[C@@H](OC(=O)CO)[C@]2(C)C(C)CC[C@]3(CCC(=O)[C@H]32)[C@@H](C)[C@@H]1O (stereo partly drawn),·,·,–,·,·,·

# Screening data from PubChem.
